# PubChem BioAssay (NCI)
# The panel holds about 83,000 compounds, 20% with a hit somewhere; the sample as a whole holds those more often.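 Single-concentration screen, 48 h exposure, 96-well plates. Endpoint: percent growth. Below 10 = active.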 Values without a mark were called inactive. Active and inactive are the calls of the source.
# Columns and labels:
# Assay in all cases: NCI-60 one-dose screen, 48 h (100 = growth as untreated, 0 = no growth, -100 = all killed)
# Conditions in all cases: 10 µM unless noted
# NCI/ADR-RES ovarian = system: NCI/ADR-RES ovarian
# T-47D breast = system: T-47D breast
# BT-549 breast = system: BT-549 breast
# MDA-MB-435 melanoma = system: MDA-MB-435 melanoma
# SW-620 colon = system: SW-620 colon
# MCF7 breast = system: MCF7 breast
# HCT-116 colon = system: HCT-116 colon
# HCC-2998 colon = system: HCC-2998 colon
# KM12 colon = system: KM12 colon
Compound,growth (NCI/ADR-RES ovarian),growth (T-47D breast),growth (BT-549 breast),growth (MDA-MB-435 melanoma),growth (SW-620 colon),growth (MCF7 breast),growth (HCT-116 colon),growth (HCC-2998 colon),growth (KM12 colon)
CC(=O)O[C@H](C[C@H](C(C)C)N(C)C(=O)[C@@H](NC(=O)[C@H]1CCCCN1C)C(C)C)c1nc(C(=O)NC2CCC(C(=O)O)CC2)cs1 (some centres undefined),96.8%,50.4%,45.6%,-28.9% (active),32.6%,18.5%,34.8%,83.7%,39.2%
CCOC(=O)N1CC1,98%,114%,109%,97.1%,103%,102%,98.4%,150%,107%
O=C1C2C(C(=O)[N]1[Hg][c]1cccs1)C1(Cl)C(Cl)=C(Cl)C2(Cl)C1(Cl)Cl (centres undefined),21%,-78.5% (active),-1.18% (active),7.41% (active),-40.4% (active),-13.1% (active),-31.9% (active),49.7%,87.3%
COP(=O)(OC)C(O)c1ccc(Cl)cc1 (centres undefined),96.9%,114%,94.1%,100%,101%,98.4%,94.7%,98.9%,90%
CC(=O)OCC1O[C@@H]([S-])C(OC(C)=O)[C@H](OC(C)=O)[C@@H]1OC(C)=O.[Au+].c1ccc(CN2[CH-]N(Cc3ccccc3)C(c3ccccc3)=C2c2ccccc2)cc1,98.7%,-37.1% (active),-30.2% (active),48.4%,8.97% (active),-3.49% (active),18.8%,-57.4% (active),59.6%
CCN(CCO)C(Cc1ccccc1)c1ccccc1 (centres undefined),94.7%,111%,100%,94.4%,96.4%,94%,99.3%,96.8%,99.4%
CCCCNC(c1ccc(Cl)cc1)C(O)c1ccc(Cl)cc1 (centres undefined),40.9%,46.4%,80.6%,21.4%,2.85% (active),3.13% (active),5.84% (active),-55.7% (active),21.6%
Cn1cc(-c2csc(-c3cn(CCN4CCOCC4)c4ccc(F)cc34)n2)c2cccnc21,5.84% (active),-17.7% (active),10.8%,32.2%,44.9%,8.93% (active),36.9%,86.7%,22.3%
CCCCCCCCCCCCCCCCCCOc1ccccc1COP(=O)(O)OOCC[N+](C)(C)C,88.5%,16.8%,25.5%,7.62% (active),6.94% (active),16.2%,1.15% (active),-8.6% (active),0.411% (active)
COc1ccc(/C=C\c2cc(OC)c(OC)c(OC)c2)cc1NC(=O)/C=C/c1ccc(OC)c(OC)c1,-8.84% (active),40.2%,39.1%,-51.4% (active),39.2%,21.3%,25%,-3.07% (active),27.3%
CC(=O)O[C@H](C[C@H](C(C)C)N(C)C(=O)[C@@H](NC(=O)[C@H]1CCCCN1C)C(C)C)c1cccc(C(=O)N[C@@H](Cc2ccccc2)C[C@H](C)C(=O)O)n1,8.24% (active),47.7%,-8.23% (active),-37.7% (active),23.7%,15.9%,2.75% (active),9.77% (active),4.91% (active)
COc1ccc(Nc2ccnc3cc(Cl)ccc23)cc1CN(CCCl)CCCl,-40.4% (active),-7.47% (active),-50.6% (active),-88.3% (active),-28.6% (active),-10.7% (active),-79.8% (active),-79.5% (active),-62.6% (active)
COc1cc(/C=C/[N+](=O)[O-])cc(OC)c1,11.3%,-1.67% (active),-49.7% (active),-46.4% (active),-10.5% (active),-59.1% (active),-68.3% (active),-79.7% (active),-23.7% (active)
NC(N)=N/N=C\c1c[nH]c2ccc(Br)cc12,87%,36.6%,23.7%,98.1%,101%,75.4%,92%,,94.9%
CNC(=O)Oc1ccc(N(C)C)cc1C(C)C,107%,101%,73.6%,91.7%,116%,91%,95.9%,,112%
O=C(Nc1ccc(O)cc1)C(Cl)(Cl)Cl,99.4%,89.5%,91.2%,103%,110%,99.1%,103%,,103%
CCCCN(CCCC)P(=O)(Oc1ccccc1)Oc1ccccc1,51.4%,47.4%,73.5%,71.4%,52%,48.4%,29.2%,83.7%,58.6%
CC[C@H](C)[C@@H]1OC(=O)C(C)(C)[C@H](O)[C@H](Cc2ccccc2)OC(=O)[C@H](C(C)C)OC(=O)[C@@H](NC(=O)c2cccc(NC=O)c2O)[C@@H](C)OC1=O,53.4%,33.2%,53.8%,53.2%,60.8%,40%,36.5%,,53.5%
COc1ccc(/C=C\c2cc(OC)c(OC)c(OC)c2)cc1OCC(=O)Nc1nc2ccc(OC(F)(F)F)cc2s1,-7.34% (active),22.4%,58.7%,-30.2% (active),25.1%,24.3%,19.5%,,19.2%
O=c1[nH]c2ccc([N+](=O)[O-])cc2c(=O)o1,101%,111%,95.3%,111%,105%,,103%,102%,106%
CCCC[C@H](NC(=O)[C@H]1CCCN1C)C(=O)N(C)[C@H](C[C@@H](OC(C)=O)c1nc(C(=O)N[C@@H](Cc2ccccc2)C[C@H](C)C(=O)OCC)cs1)C(C)C,7.13% (active),54.4%,-21.7% (active),-28.6% (active),22.1%,,,14.2%,13.6%
CN1C(=O)N[C@H]2[C@@H]3NC(=O)c4ccc(Br)n4[C@@H]3C[C@]21O,48.6%,-10.6% (active),-47.8% (active),-30.6% (active),-4.51% (active),-4.96% (active),-17.1% (active),-24.1% (active),-12.8% (active)
N#C[S-].[Au+].c1ccc(CN2[CH-]N(Cc3ccccc3)C(c3ccccc3)=C2c2ccccc2)cc1,59.8%,7.11% (active),23.4%,13.3%,17.9%,4.87% (active),8.06% (active),30.9%,14.2%
CC[C@H](C)[C@H](NC(=O)[C@H]1CCCCN1C)C(=O)N(C)[C@H](CC(=O)c1nc(C(=O)N[C@@H](Cc2ccccc2)C[C@H](C)C(=O)O)cs1)C(C)C,113%,64.8%,63%,15.5%,50.2%,23.1%,77.3%,87.9%,65.1%
COC(=O)[C@@H](C)C[C@H](Cc1ccccc1)NC(=O)c1nc([C@@H](C[C@H](C(C)C)N(C)C(=O)[C@@H](NC(=O)[C@H]2CCCN2C)C(C)C)OC(C)=O)sc1C,4.35% (active),43.2%,-12.7% (active),-18.4% (active),20.1%,,,13.5%,11.9%
COc1cccc(C=NC(Cc2cnc[nH]2)C(=O)O)c1O (centres undefined),98.4%,108%,91.1%,84.2%,102%,93.4%,97.8%,,104%
CCC1CC(O)c2c(O)c3c(c(O)c2C1O)C(=O)c1cccc(O)c1C3=O (centres undefined) (tested in a mixture with another compound),-55.4% (active),-14.1% (active),-68.1% (active),-90.3% (active),-60.3% (active),-51% (active),-39.8% (active),,-38.4% (active)
O=C(Nc1ccc([N+](=O)[O-])cc1)C(Cl)(Cl)Cl,99.6%,80.7%,91.6%,104%,105%,85.9%,91.1%,,97.1%
